{
  "source": "PubChem BioAssay AID485364",
  "about": "(National Center for Advancing Translational Sciences (NCATS), 2010)",
  "note": "The campaign covered roughly 360,000 compounds. About 11,000 (3.1%) were called active. Entries that show only a call come without a potency. Not shown: some 4% with an inconclusive outcome. This is one part of a sample in which actives are shown more often than they occur. The call rests on the fitted dose curve; in most records, active means well fitted inhibition curve with a large enough effect; inconclusive means small, poorly fitted or top-dose-only effect; inactive means no such curve, though single readings can be large or run the other way. Potency means the concentration at half of the fitted maximal effect.",
  "data": [
    {"target": "Schistosoma mansoni thioredoxin glutathione reductase (TGR) (UniProt Q962Y6)", "experiment": "qHTS Assay for the Inhibitors of Schistosoma Mansoni Peroxiredoxins; further: nearly all actives have a fitted effect of over 60% in size", "details": "purified TGR, DTNB reduction, TNB absorbance 405 nm; series mostly up to 114 µM", "how_it_was_run": "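TGR 20 nM + NADPH 100 uM (dispensed conc.), cpd preinc 15 min RT; start with NADPH (500 uM addition) then DTNB (15 mM addition). Kinetic TNB absorbance, 405 nm filter. Four-parameter Hill fit across titration.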", "values": [
      {"smiles": "COc1ccccc1CNC(=O)c1ccccc1NC(=O)c1nsc2ccccc12", "Potency": "inactive"},
      {"smiles": "O=C(NCc1ccncc1)C(=O)NCc1ccco1", "Potency": "inactive"},
      {"smiles": "CSc1sc(C(=O)NC(=O)NCc2cccnc2)c(C)c1-c1ccon1", "Potency": "inactive"},
      {"smiles": "Cc1ccc(Cl)cc1NC(=O)CCC(=O)N1CC(C)Sc2ccccc21", "note": "(stereo not drawn)", "Potency": "inactive"},
      {"smiles": "COc1ccc(-n2c(SCC(=O)NCc3cccs3)nnc2-c2ccoc2C)cc1", "Potency": "39.8 µM (active)"},
      {"smiles": "CCOC(=O)C1CCCN(C(=O)Cn2ncc3c(C)n(Cc4ccc(F)cc4)c(C)c3c2=O)C1", "note": "(stereo not drawn)", "Potency": "inactive"},
      {"smiles": "COc1ccc2[nH]c3c(c2c1)CCN(C(=O)CCC1CCCC1)C3c1ccc(F)cc1", "note": "(stereo not drawn)", "Potency": "inactive"},
      {"smiles": "O=c1c2cccnc2n(Cc2cccc(F)c2)c(=O)n1Cc1ccccc1Cl", "Potency": "inactive"},
      {"smiles": "CCc1ccc(NC(=O)C2CCCN2S(=O)(=O)c2ccc3nc(-c4ccccc4)[nH]c3c2)cc1", "note": "(stereo not drawn)", "Potency": "inactive"},
      {"smiles": "COc1ccc(C(=O)NN2C(=O)C3C(c4ccccc4)C=CC(c4ccccc4)C3C2=O)cc1", "note": "(stereo not drawn)", "Potency": "inactive"},
      {"smiles": "CCOc1cc(C2C(C(=O)OC)=CN(C3CCCC3)C=C2C(=O)OC)cc(Br)c1O", "Potency": "56.2 µM (active)"},
      {"smiles": "Cc1c(C(=O)NCc2ccccc2Br)oc2ccc3c(c12)C(=O)CC(C)(C)O3", "Potency": "inactive"},
      {"smiles": "Cc1ccc2c(=O)cc(C(=O)Nc3sc4c(c3C(=O)NCc3cccnc3)CCCC4)oc2c1", "Potency": "inactive"},
      {"smiles": "Brc1ccc2c(c1)NC(c1cccnc1)=NC(c1ccccc1)=N2", "Potency": "inactive"},
      {"smiles": "O=C(COC(=O)Cn1cnc2ccccc2c1=O)NCc1ccccc1Cl", "Potency": "inactive"},
      {"smiles": "O=C(C1COc2ccccc2O1)N(Cc1cccnc1)c1nc2c(F)cc(F)cc2s1", "note": "(stereo not drawn)", "Potency": "inactive"},
      {"smiles": "CSc1oc(-c2cccs2)nc1S(=O)(=O)c1ccc(Br)cc1", "Potency": "inactive"},
      {"smiles": "Cc1ccc(NC(=O)CSc2nc3c(c(=O)[nH]2)CN(Cc2ccc4c(c2)OCO4)CC3)cc1C", "Potency": "inactive"},
      {"smiles": "Cc1cc(C)c2oc(C(=O)Nc3ccc(S(=O)(=O)N(C)c4ccccc4)cc3)cc(=O)c2c1", "Potency": "inactive"},
      {"smiles": "CN(C)CCCN(C(=O)c1ccc(S(=O)(=O)N2CCCc3ccccc32)cc1)c1nc2ccc(F)cc2s1", "Potency": "inactive"},
      {"smiles": "O=C(COC(=O)CCc1c[nH]c(=O)[nH]1)Nc1ccccc1Cl", "Potency": "44.7 µM (active)"},
      {"smiles": "Cc1cc(C)cc(NS(=O)(=O)c2ccc(-c3cc(C)no3)s2)c1", "Potency": "inactive"},
      {"smiles": "CC(C)c1ccc(NC(=O)Cn2c3ncccc3c(=O)n2-c2ccccc2)cc1", "Potency": "inactive"},
      {"smiles": "CCOc1ccc(N(CC)S(=O)(=O)N2CCCC(C(=O)NCc3ccc(SC)cc3)C2)cc1", "note": "(stereo not drawn)", "Potency": "inactive"},
      {"smiles": "Cc1cccc(N2C(=O)CC(SC(N)=Nc3ccccc3)C2=O)c1", "note": "(stereo not drawn)", "Potency": "inactive"},
      {"smiles": "O=C(O)C1=C[C@H](c2cccs2)C[C@H](OCCCCO)O1", "Potency": "39.8 µM (active)"},
      {"smiles": "COc1cc(Cl)c(C)cc1NC(=O)CCc1nc2cccnc2n1Cc1cccs1", "Potency": "inactive"},
      {"smiles": "Cn1c(=O)c2c(-c3ccccc3Br)n(Cc3ccccc3)cc2n(C)c1=O", "Potency": "inactive"},
      {"smiles": "CCOc1ccc(C2c3[nH]c4ccccc4c3CCN2Cc2cccn2-c2ncccn2)cc1", "note": "(stereo not drawn)", "Potency": "inactive"},
      {"smiles": "Cc1ccc(NC(=O)c2oc3ccccc3c2NC(=O)Cc2cccs2)cc1", "Potency": "inactive"},
      {"smiles": "COc1ccc(S(=O)(=O)c2c(Nc3cccc(Cl)c3)sc(C(=O)c3ccccc3)c2N)cc1", "Potency": "inactive"},
      {"smiles": "CC(=O)Nc1ccc(S(=O)(=O)NC2(C(F)(F)F)C(=O)Nc3c2c(=O)[nH]c(=O)n3Cc2ccccc2)cc1", "note": "(stereo not drawn)", "Potency": "inactive"},
      {"smiles": "CCc1ccc2oc(-c3ccc(NC(=O)c4cc5ccccc5o4)cc3)nc2c1", "Potency": "inactive"},
      {"smiles": "COc1ccc(C(=O)Nc2nonc2-c2ccc(OC)c(OC)c2)cc1Cl", "Potency": "inactive"},
      {"smiles": "Cc1cc(=O)n(CC(=O)Nc2cccc([N+](=O)[O-])c2)c(-n2nc(C)cc2C)n1", "Potency": "inactive"},
      {"smiles": "Cc1ccc2oc(C(=O)Nc3ccc(S(=O)(=O)N4CCCCCC4)cc3)cc(=O)c2c1", "Potency": "inactive"},
      {"smiles": "COc1cccc(C2Nc3cccc4cccc(c34)N2)c1", "Potency": "20 µM (active)"},
      {"smiles": "COc1ccc(N2C(=O)C3CCCN3C2c2cccs2)cc1", "note": "(stereo not drawn)", "Potency": "inactive"},
      {"smiles": "COc1cccc(C(=O)N(Cc2cccc(Cl)c2)Cc2ccco2)c1", "Potency": "inactive"},
      {"smiles": "CCOC(=O)c1ccc(NC(=O)CCn2c(=O)oc3ccccc32)cc1", "Potency": "inactive"},
      {"smiles": "COc1ccccc1C(=O)Nc1ccc(OCc2nnc3c4ccccc4c(C)nn23)cc1", "Potency": "inactive"},
      {"smiles": "Cc1cc(C)c(NC(=O)CN2C(=O)c3cccnc3Oc3ccc(Cl)cc32)c(C)c1", "Potency": "inactive"},
      {"smiles": "CCCCN(C(=O)/C=C/c1ccco1)c1c(N)n(CC(C)C)c(=O)[nH]c1=O", "Potency": "44.7 µM (active)"},
      {"smiles": "CC(C)c1ccc(O)c(CN2CCN(c3ccccc3)CC2)c1", "Potency": "inactive"},
      {"smiles": "COc1ccc(-c2nc(CS(=O)CC(=O)N3CCc4ccccc4C3)c(C)o2)cc1", "note": "(stereo not drawn)", "Potency": "2 µM (active)"},
      {"smiles": "O=C(NN1C(=O)C2C3C=CC(C3)C2C1=O)c1ccco1", "note": "(stereo not drawn)", "Potency": "inactive"},
      {"smiles": "C=C(Br)CN1CCN(CC(=C)Br)CC1", "Potency": "10 µM (active)"},
      {"smiles": "COc1ccc(C(CC(=O)N2CCN(c3ccccc3)CC2)c2c(O)cc(OC)cc2OC)cc1", "note": "(stereo not drawn)", "Potency": "inactive"}
    ]}
  ]
}
